Screening results (PubChem)
CYP2C9 act: CYP2C9 (human) activation. 96,000 tested, 1.4% active. recombinant CYP2C9, luciferin-H conversion, luminescence; stronger effect = higher value; factor 1 = untreated enzyme, 0 = blocked. AID 1024. P11712. activation factor at 5 µM;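 active means activation factor of 2 or more for CYP2C9 at a 5 µM dose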
Target sequence (P11712 whole entry, looked up): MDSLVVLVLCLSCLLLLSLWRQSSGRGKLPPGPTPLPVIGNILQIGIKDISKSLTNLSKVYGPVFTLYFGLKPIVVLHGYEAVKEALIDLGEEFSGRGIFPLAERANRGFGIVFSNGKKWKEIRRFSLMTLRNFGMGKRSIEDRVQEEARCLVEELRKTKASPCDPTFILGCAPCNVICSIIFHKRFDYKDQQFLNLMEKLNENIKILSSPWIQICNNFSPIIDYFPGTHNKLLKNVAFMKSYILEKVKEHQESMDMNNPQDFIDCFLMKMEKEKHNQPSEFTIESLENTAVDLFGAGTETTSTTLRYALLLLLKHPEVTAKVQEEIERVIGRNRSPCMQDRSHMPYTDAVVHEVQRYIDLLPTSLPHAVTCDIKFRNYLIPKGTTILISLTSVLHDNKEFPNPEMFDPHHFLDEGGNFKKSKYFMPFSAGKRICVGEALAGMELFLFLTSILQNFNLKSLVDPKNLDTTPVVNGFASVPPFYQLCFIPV
CYP2C19 inh: blocks human cytochrome P450 2C19; CYP2C19 Supersomes, luciferin-H EGE luminescence, 30 min; inhibition, % at 5 µM; 96,000 tested, 21% active;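 active means CYP2C19 inhibition above a set limit at 5 µM in the primary screen, cut at about 50% in these data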
CYP2C19 activ: activators of human cytochrome P450 2C19. recombinant CYP2C19, luciferin-H EGE luminescence; stronger effect = higher value; 0 = fully inhibited enzyme, 1 = untreated enzyme. activation factor at 5 µM. 96,000 tested, under 10 active;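 active means activation factor of at least 2 at 5 µM in the primary screen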
CYP2C9 inh: blocks human cytochrome P450 2C9; P11712; CYP2C9 Supersomes, luciferin-H conversion, luminescence; inhibition, % at 5 µM; 96,000 tested, 20% active; AID 777;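 active means blocking of liver enzyme CYP2C9 beyond about 50% at 5 µM, limit read from the data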
Pyk2 oligo antag: Pyk2 (human) oligomerization antagonism | Q14289 | 99,000 tested, 0.83% active | Q293 cells, Pyk2 FERM NanoBiT luminescence; stronger effect = lower value | z-score (the deposit names both 25 µM and 10 µM) | AID 1347419;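 active means Z-score of -3 or lower, scaled per plate to the spread of control and sample wells; inactive means z-score above -3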;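 further: negative z-score means lost luminescence so less FERM oligomerization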
Of the large screens only hits and unclear results are named; the others gave an inactive call. Only some compounds are listed: those with a hit (about 28% of all), similar ones and a draw of the others.

CCOC(=O)CCCNC(=O)CN1C(=O)NC2(CCCCCC2)C1=O	none
CCCc1cc(C(=O)Cc2ccc(C(=O)OCC)o2)c(O)cc1O	CYP2C19 inh 93.3, CYP2C9 inh 91.3
Cn1c(=O)c2c(n(Cc3ccccc3)c1=O)NC(=O)C2CC(=O)O (stereo not drawn)	none
Cc1nn2c(=O)cc(CSc3nc4ccccc4[nH]3)nc2s1	CYP2C19 inh 58 (no result: Pyk2 oligo antag)
CCOC(=O)CSc1nnc(Cn2nnc(-c3ccccc3)n2)n1C	none
COc1ccccc1CNC(=O)c1ccc(OCc2c(C)noc2C)c(OC)c1	none
Cc1ccc(S(=O)(=O)Nc2cccc(/C=C/C(=O)O)c2)cc1	none
O=C(c1ccc(Cl)c(S(=O)(=O)N2CCCCCC2)c1)N1CCN(c2ccccn2)CC1	CYP2C9 inh 56.8
Cc1ccccc1S(=O)(=O)Cc1ccc(C(=O)NC(C)c2ccc3c(c2)OCCO3)o1 (stereo not drawn)	CYP2C19 inh 98.7, CYP2C9 inh 98.5 (no result: Pyk2 oligo antag)
CN(c1ccccc1C(=O)N1CCc2ccccc2C1)S(C)(=O)=O	CYP2C19 inh 93, CYP2C9 inh 84
COc1ccccc1N1CCN(CC(=O)Nc2c(C)n[nH]c2C)CC1	none (no result: CYP2C9 act, CYP2C19 inh, CYP2C19 activ, CYP2C9 inh)
CC(=NCCc1ccccc1)C1=C(O)CSC1=O	CYP2C19 inh 67
O=C(c1ccc(CS(=O)(=O)c2ccc(Br)cc2)o1)N1CCCC1	none (no result: Pyk2 oligo antag)
Cc1ccc(SCCC(=O)Nc2cccc(N(C)S(C)(=O)=O)c2)cc1	CYP2C19 inh 91, CYP2C9 inh 83
CN1CCCN(C(=O)Cc2c(Cl)cccc2Cl)c2nc3ccccc3nc21	none
CCCCCOC(=O)Cn1c(N2CCCCCC2)nc2c1c(=O)[nH]c(=O)n2C	none
CCOC(=O)N1CCN(C(=O)COc2ccc(S(=O)(=O)Nc3ccc(OCC)cc3)cc2)CC1	CYP2C9 inh 51
O=C1CSC(=Nc2ccccc2)N1	none
Cc1cc(C)cc(NS(=O)(=O)c2ccc3[nH]c(=O)[nH]c3c2)c1	none
COc1ccc(Nc2nnc(SCC(=O)N3CCCC3)s2)cc1	none
CCOC(=O)C1(c2nc(N)cs2)COC(=O)C1 (stereo not drawn)	none (no result: CYP2C9 act, CYP2C19 inh, CYP2C19 activ, CYP2C9 inh)
COc1ccc(CNc2nc3c(c(C(F)(F)F)n2)CCCCC3)cc1	CYP2C9 inh 53.1 (no result: Pyk2 oligo antag)
CC(NC(=O)c1ccco1)c1ccc2c(c1)OCCO2 (stereo not drawn)	none (no result: CYP2C9 act, CYP2C19 inh, CYP2C19 activ, CYP2C9 inh)
CCCCCCSc1nc(O)c(C2OC(=O)c3c2ccc(OC)c3OC)c(=O)n1CC (stereo not drawn)	none
CCn1c(SCC(=O)n2c(C)c(C)c3ccccc32)nnc1-c1ccco1	CYP2C19 inh 86.8
Cc1noc(C)c1COc1cccc(C(=O)NCc2ccccc2Cl)c1	CYP2C19 inh 58, CYP2C9 inh 53
N#Cc1c(N)nc2c3c(sc(=N)c2c1N)NC(=O)CC3c1c(F)cccc1Cl (stereo not drawn)	none
CCCCOc1ccccc1NC(=O)Cn1c(-c2nonc2N)nc2ccccc21	CYP2C9 inh 70
N#CC1=C(N)Oc2n[nH]c(-c3ccc(F)cc3)c2C1c1cccc(OC(=O)N2CCOCC2)c1 (stereo not drawn)	none
COc1ccc(N2C(=O)CSC2c2ccc3c(c2)OCO3)c(OC)c1 (stereo not drawn)	CYP2C19 inh 84.0
Cn1cnnc1SCC(=O)Nc1ccc2nc(SCc3ccccc3Cl)sc2c1	none (no result: CYP2C9 act, CYP2C19 inh, CYP2C19 activ, CYP2C9 inh)
COc1cc(NC(=O)C(C)Oc2ccccc2)cc(OC)c1 (stereo not drawn)	CYP2C19 inh 85.5, CYP2C9 inh 79.2
CCCN(CC1CC1)S(=O)(=O)c1ccc(-n2cnnn2)c(OC)c1	CYP2C19 inh 100
COc1ccc(-c2nc(SCC(=O)NCc3ccco3)c(-c3ccccc3)[nH]2)cc1OC	CYP2C19 inh 78, CYP2C9 inh 65
CC(=O)c1cccc(NC(=O)N2CCCC2C(=O)Nc2cccc(C)c2C)c1 (stereo not drawn)	CYP2C19 inh 89.8, CYP2C9 inh 87.8
CCOC(=O)c1sc(C)c(C(=O)NC2CCCCC2)c1N	CYP2C9 act 2.3
CC(=O)c1cc(CC=C(C)C)c(O)cc1O	CYP2C9 inh 80
O=C(CN(Cc1cccs1)C(=O)CSc1nnc(COc2ccccc2)o1)NC1CCCCC1	none (no result: CYP2C9 act, CYP2C19 inh, CYP2C19 activ, CYP2C9 inh)
COc1ccc(NC2CS(=O)(=O)CC2NCc2ccccc2)cc1 (stereo not drawn)	none (no result: CYP2C9 act, CYP2C19 inh, CYP2C19 activ, CYP2C9 inh)
CCOC(=O)c1c(C)nc2c(c(SC)nn2-c2ccccc2)c1N	none
Cc1nc(CN2CCOCC2)cc(=O)[nH]1	none
CCc1ccc(OCC(=O)NC(NC(=S)Nc2ccccc2)C(Cl)(Cl)Cl)cc1 (stereo not drawn)	none (no result: CYP2C9 act, CYP2C19 inh, CYP2C19 activ, CYP2C9 inh)
CC(C)N(C(=O)COc1ccc(Br)cc1Cl)C(C)C	CYP2C19 inh 94.0, CYP2C9 inh 60.4
